Results from PubChem BioAssay AID1347426 (Functional Genomics Laboratory (NCATS/FGL), 2020).
In all, about 31,000 sequences went through this assay and about 1,400 (4.5%) were called active.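 How the source made its calls: active means median seed-adjusted z-score above 1 or below -1; inactive means the rest.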 Many of the other results were omitted from the sample, so actives are more common in it than they were.

Test: Novel Modifiers of Survival Motor Neuron (SMN) Protein: Gene Identification via Genome-wide siRNA Screen
Conditions: HEK293T SMN2-luciferase reporter, siRNA knockdown, 72 h; actives lie on both sides
Description: Spinal muscular atrophy (SMA) is the most common neuromuscular autosomal recessive disorder and one of the leading genetic causes of infant death. SMA results from mutations inducing loss of function or deletion in the survival of motor neuron-1 gene (SMN1), leading to deficiency of the survival motor neuron (SMN) protein. Although a second nearly identical gene, SMN2, is retained in humans, its expression primarily produces an aberrantly spliced isoform that is largely unstable and quickly degraded. We performed a genome-wide RNAi screen using a cell-based reporter assay to identify genes and pathways that modulate SMN protein stability. The screen identified over 200 genes that led to the greatest increase or decrease in luciferase expression.
Using HEK293T cells stably expressing a luciferase reporter that combines the promoter and splicing based cassettes in tandem with the major portion of the native SMN2 cDNA with luciferase, we performed a genome-wide RNAi screen to identify modulators of SMN protein levels. Luciferase is expressed when full-length SMN protein is generated with luminescence signal proportional to SMN protein levels. Our luciferase-based reporter assay was used to screen Ambion Silencer Select Human Druggable Genome siRNA library (10418 genes, 3 unique siRNAs per gene) using lipid-based reverse transfection.
Briefly, 1 pmol of each siRNA was spotted to a well of a 384-well plate (Corning, Corning, NY) and 20 microL of serum-free DMEM containing […] of Lipofectamine RNAiMax (Life Technologies, Carlsbad, CA) was then added to each well. Transfected cells were maintained at 37 degrees C in 5% CO2 for 72 hours, 20 microL of ONE-Glo Reagent (Promega) was added to wells for luciferase quantification. Raw luminescence reads were normalized to Ambion(R) Silencer(R) Negative Control #2 siRNA, then log10 transformed. A robust statistical measure of median absolute deviation (MAD) to standardize siRNA activities from each screen. Common Seed Analysis was used to help prioritize clean hits as opposed to those appearing to arise from seed based off-target effects. Candidate modulators were defined as the genes having a MAD score greater than 1.0 or less than -1.0.

Sequence	median seed-adjusted z-score
GAAGGGUGAUUCUAAUAUUTT against GPR174	-0.324 (inactive)
GAUUGAUAGAGACAAUUCATT against RNGTT	-1.55 (active)
GCAUAUUCCGGUGAUAACUTT against RAB6C	-1.08 (active)
GAAUUCGCUUCAUCCAUUUTT against POMT2	-0.614 (inactive)
GACCGUUCACUGUACAACATT against FUT9	0.0444 (inactive)
GAAACGUGGUGAGACCUCATT against PRKX	0.0341 (inactive)
UCCCAGCACUUAUAGCCUATT against ANKRA2	1.26 (active)
GAAACGCAAGGGUACAGAATT against RUVBL2	-0.0764 (inactive)
GCAACAUCCUCAUUGUAUUTT against MCHR2	-0.658 (inactive)
GGGAUCAACUUAGAAGAGATT against POU6F1	0.978 (inactive)
GGCACUAAGUUUGACCGGATT against AQR	-1.56 (active)
GGGCUUUAAAUAUGAGAUUTT against GRID1	0.66 (inactive)
GGCUGUAUCACAUCGGUUATT against CCR2	-0.00107 (inactive)
GGACAAAACUCCUCUCUAUTT against MED27	-1.62 (active)
CUAUCACUCUGGAACUGGATT against SMC2	-0.052 (inactive)
UGAUCAACCUCAAGACGGATT against MED16	-0.6 (inactive)
CGGCUUUUAUGGACGAGUUTT against STX3	0.686 (inactive)
GAACUGUGCUGAUGUGAAATT against PATE1	1.21 (active)
GGCUCCUUAUAUGACUAUUTT against ACVR1C	-0.0005 (inactive)
AAAUCGAUCAGAUCAACAATT against CDC2L1	-1.14 (active)
GGCUUUUUAGAUUUCGAAATT against TIGD7	-0.116 (inactive)
AGAUGUCCAGACCAAGAUATT against CREBL1	-0.348 (inactive)

Sequence	median seed-adjusted z-score
AUUCAUCUCAUAAACAAAATT against BATF2	0.714 (inactive)
GCGGAAAGGUGGACUUUGATT against CABP2	0.323 (inactive)
GCACGAGGUUUUCACCUAUTT against SRMS	-1.58 (active)
GAAGGACUCUGCAUAUGAUTT against SLC2A14	-1.09 (active)
CGUGGACUCCCACUUCCAATT against OGG1	-0.128 (inactive)
CGAGUUCUAUCUUGAGAAUTT against TEX13A	-1.22 (active)
GGGCAUCGCUAAACCCAAATT against LIF	0.273 (inactive)
GGUAAUCUUUAUGAAGAGATT against GCM1	0.0197 (inactive)
GAAUUAGAGUUGAGGGUAATT against MYBPC1	0.295 (inactive)
GGACCUAGUGUGAGCAUAATT against COL14A1	0.19 (inactive)
GCAACGGGUUUGGAGUCAATT against KRT75	0.0773 (inactive)
GCUUUUCCAUUAUAAGGCATT against FOXE1	-0.316 (inactive)
CGUGGACCACUAUCCCAUUTT against RNF123	0 (inactive)
CGGCUGUGGUGAACCAGUATT against INHBB	-0.522 (inactive)
UGACCGAUGUCUUCCUUAUTT against RHOQ	-0.328 (inactive)
AGUUUGUCCUGAAGAAUUATT against PTPN23	-0.0473 (inactive)
CCUUGUCACAGGUCAAUCATT against VWF	0.159 (inactive)
CAGUGAAGGUGAAAUUCGATT against UCHL5	-0.358 (inactive)
CCGCUGCAACAACCAGAAATT against LRP3	-1.05 (active)
GGUGGUUGCUGUAUAUGGATT against KCTD9	1.31 (active)
UCCAGACUCUGGUCACCAATT against CREB3L1	0.708 (inactive)
GCCCAAUACUUGCAAGUGATT against KCNA2	-1.03 (active)

Sequence	median seed-adjusted z-score
CAGAUUUGGUAAAAGAGUATT against VPS26A	-1.55 (active)
GCCUGACUUCGACUGCUCATT against GFER	0.402 (inactive)
GAAGGAUCUCAAACUCGAATT against NECAB1	0.0268 (inactive)
CGGGCGAGUUUACUAUGUATT against ITCH	0.199 (inactive)
GAGUGUAACUGCAACCAGATT against NTNG2	0.403 (inactive)
GAGGUAAGAUGGAUGAAGATT against ACSM1	0.658 (inactive)
GUCAGUUGUUAGAACAUAATT against TRIM24	-0.22 (inactive)
GCUUUGCAGUGAAUAUCGATT against SPINK5	0.26 (inactive)
CUAUGAAAAUUGCAGGAGATT against GCM2	-0.241 (inactive)
GGCUAUGUGCGGGAGUAUATT against PI4KA	0 (inactive)
GAAUUCGACCAGUAUUUGATT against SOX7	-0.387 (inactive)
GUACGUUGUAUGUUAAACATT against SLC12A2	-0.4 (inactive)
CCUUCUGAAAGAACGCAAATT against ABCA8	-0.666 (inactive)
GGAGAACCACAGUUGCUUUTT against IL17RA	-1.29 (active)
GACCGACAUUUGUGAAGAATT against ZNF547	0.099 (inactive)
CGGGCAUUCUUAUUAGUCATT against SLC2A2	-0.498 (inactive)
AGAGCACAUCAAAUCAGAATT against PAX2	0.341 (inactive)
GGAUCCUUACUUCUUGUCATT against COQ2	-0.0121 (inactive)
ACAGCAUUGUCAUUAGACATT against UBR5	0.114 (inactive)
CCAAAACAGUGGAGAGAGATT against BIN3	0.16 (inactive)
CGUGUUCCGAGAAAACGAATT against PLEKHM2	0.593 (inactive)
CAAAAGACCUGUAAUAAGATT against MAGT1	-0.0855 (inactive)

Sequence	median seed-adjusted z-score
GCACCAGCCUUAACCCUCATT against RAB1B	1.55 (active)
CCAUCGUCAUGGUUACCAATT against PTPRA	-0.438 (inactive)
GGUCUUCAGUGAACAGUUUTT against ZNF562	-0.0954 (inactive)
GAACCAUGGAUGGUGAUAATT against ZNF287	0.0213 (inactive)
GGCUAUACAUGGAUAGCAATT against SLITRK1	0.215 (inactive)
CCCUAAUUCUUCGUCAUAATT against AMIGO2	-0.258 (inactive)
GCUGUGAACUGACUCUGCATT against UROD	1.11 (active)
GGGAGAGUGUGCUACGAAATT against NEIL1	-0.168 (inactive)
GGUUCUAGCUGUCAACAUUTT against AP1G2	0.0657 (inactive)
CGAUAUCAAGUGCACCAAATT against CAD	2.37 (active)
GCAUGAUGGAUGUUGAUCATT against CCT5	0 (inactive)
CAGAGGUACUCCACGCAGATT against BHLHA15	-0.199 (inactive)
CAACUUCCACUGUUUCCGATT against RRAGC	-0.557 (inactive)
ACAGUUCUCUAUGACCUCATT against PLA2G4E	0.266 (inactive)
GAAGGAUUAGAAACCGCAATT against RNF144	0.0938 (inactive)
GGAGUGUGAUGAUUCGUGATT against DGKK	0 (inactive)
GCCCGUCUAUGACAAGAAATT against RELB	1.16 (active)
GUCACGCUAUGAGACCUCATT against E2F1	-0.211 (inactive)
GUUUGUAGGUCGUCAGAAATT against NDUFS6	-0.0128 (inactive)
GGAUUGCCCAGGGUUCCUATT against DGKQ	-0.0985 (inactive)
GGCCUUACGGGUGUAGUAATT against ZNF419	0.0405 (inactive)
UCAUCACAGCGGUACUGUATT against ITGAX	-0.0677 (inactive)

Sequence	median seed-adjusted z-score
CUACAUUGCUGGGACUAAUTT against RRM1	-5.51 (active)
CGUGUGAUCCAGAGACUUATT against KRT1	-0.362 (inactive)
AAGGCUACUUAACAAAGGATT against S100A10	0.366 (inactive)
GUCCGAGUGUGGUUCUGUATT against POU5F1	0.0495 (inactive)
CCACCUUUGCAACGCGGAATT against TPSD1	0.0848 (inactive)
GCAGUUCGAGAAGAACUUUTT against LMBR1	0.236 (inactive)
GGAAAACGGCAUUGCAGAATT against SLC23A2	-0.0585 (inactive)
GAGUAAACCUCGAAACCGATT against MAP3K13	-0.121 (inactive)
GGUGUUGUCUUGAGGUACATT against ADAMTS1	0.173 (inactive)
GCAGUUAACACUCAAGGAATT against MKKS	1.03 (active)
CCAUUGUUCCAGACUUCUUTT against CMBL	0 (inactive)
UGCUCUCAGUGGAAGAGGATT against TNFRSF8	0.739 (inactive)
CAGGUUUUCUACAACAACATT against ABCA2	-1.18 (active)
CCAUUGAUGGAGUCAGAUUTT against POLD2	0.97 (inactive)
GGAGAUACUCCGAACCUCATT against TEX13A	-1.22 (active)
GCCUAUAACAUGCAAACUUTT against HOXC5	0.507 (inactive)
UGAAGAUGAGGGACCCUAATT against LOXL4	-0.591 (inactive)
UGAGCAUGACUGAUUCCAATT against SFTPD	0.289 (inactive)
CAGACAAGCUGAUCCGCAUTT against TGM5	0.0181 (inactive)
GCGGAGCAUUUGCAACAAATT against NR6A1	-0.287 (inactive)
GGACAGAUCUGCAAAGAGATT against CETP	0 (inactive)
